Article PMC7819943, “Rice protein-binding microarrays: a tool to detect cis-acting elements near promoter regions in rice”
In all, about 39,000 sequences were measured (“fluorescence intensity (a.u.)”: median about 4,300, highest 2% from about 39,000 on). The sample as a whole holds a higher share of the highest values than the screen did.

Target: T1, OsSMF1 (Oryza sativa, UniProt Q6ZLB0 1-436)
T1 sequence: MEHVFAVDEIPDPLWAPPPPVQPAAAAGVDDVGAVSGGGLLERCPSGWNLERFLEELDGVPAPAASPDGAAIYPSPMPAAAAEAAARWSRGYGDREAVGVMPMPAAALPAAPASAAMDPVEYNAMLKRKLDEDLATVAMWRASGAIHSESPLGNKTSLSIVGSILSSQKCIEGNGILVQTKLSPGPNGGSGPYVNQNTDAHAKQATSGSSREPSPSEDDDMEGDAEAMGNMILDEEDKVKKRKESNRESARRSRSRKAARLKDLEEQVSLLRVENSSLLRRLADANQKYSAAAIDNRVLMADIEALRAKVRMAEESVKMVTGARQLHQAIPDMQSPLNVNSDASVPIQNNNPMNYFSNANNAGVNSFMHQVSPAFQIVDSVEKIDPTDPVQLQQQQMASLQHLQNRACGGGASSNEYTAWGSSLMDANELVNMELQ
Assay: protein-binding microarray (RPBM); PBS, 2% BSA, 51.3 ng/ul salmon testes DNA, 50 uM zinc acetate, 200 nM TF, 25 C, 1 h; high values mean tight binding
Settings: protein: recombinant; tags: N-terminal polyhistidine and DsRed monomer fusion (pET32a); chain copies: 2; label: CyDye5-dUTP incorporated in the synthesized complementary strand; 3' TTTTT single-stranded linker to array surface; dsDNA, one strand shown
Summary of the method: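 In PBS with 2% BSA, salmon testes DNA and 50 µM zinc acetate, 200 nM protein was incubated on a custom Agilent array at 25 °C for 1 h and then washed off. The array had been made double-stranded by primer extension with Cy5-dUTP and blocked with 2% BSA. The proteins were transcription factors fused N-terminally to polyhistidine and DsRed, expressed in E. coli BL21-CodonPlus and purified on Ni–NTA. The binding signal is per-feature fluorescence intensity (arbitrary units) from an Axon 4000B scanner.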

| Sequence | binding signal |
| --- | --- |
| GCGGTTTATGTACACGTCAGCATTTTGCTTCCTTCCTTCCCGGAGTCACCTAGTGCAG | 47800 fluorescence intensity (a.u.) |
| GCCGTGGGAATGGCTGAGGATTAGTGCGCCACGTCAGCAACGGAGTCACCTAGTGCAG | 37300 fluorescence intensity (a.u.) |
| TTCCGGCATGCTCAACAATTGGTCCAGGTGTTTGTTCCAGCGGAGTCACCTAGTGCAG | 42200 fluorescence intensity (a.u.) |
| AAGAATTAAAGAAGCCTTTATAAGAAGAGAAGGCCAAGCTCGGAGTCACCTAGTGCAG | 60800 fluorescence intensity (a.u.) |
| CCTCTGGCATCCATTATTGAGTTTATTAATCCTCCATCCTCGGAGTCACCTAGTGCAG | 26300 fluorescence intensity (a.u.) |
| CCTGAAGTTCTAGATGTTGATTTTGTCATGATGATCTAATCGGAGTCACCTAGTGCAG | 4580 fluorescence intensity (a.u.) |
| GTTTTGACCCGGTTTTGGTCTACGTGGCGCTGAGTCAGCGCGGAGTCACCTAGTGCAG | 29900 fluorescence intensity (a.u.) |
| TACTACTTCCGATCAGAGCCATACCAATGCCACGACACGACGGAGTCACCTAGTGCAG | 4090 fluorescence intensity (a.u.) |
| AACCCGGCGTTGGTGAGCTGTTCCATTGTGTCTATAGGCACGGAGTCACCTAGTGCAG | 3210 fluorescence intensity (a.u.) |
| GAACATATCACATGCTCATATCAAAATTTATAATATTAAACGGAGTCACCTAGTGCAG | 35200 fluorescence intensity (a.u.) |
| CGGTGACGACCACCCCACCTCACGATCCAACGGCCAATACCGGAGTCACCTAGTGCAG | 4080 fluorescence intensity (a.u.) |
| TGCAGGGACGATCTGATGGACAGCTCGGATTCGTCCCACACGGAGTCACCTAGTGCAG | 3190 fluorescence intensity (a.u.) |
| ACAAGTACTACACGCGAATGTATTTCAATAGAAATTTATCCGGAGTCACCTAGTGCAG | 35600 fluorescence intensity (a.u.) |
| ATGCAGCCACACGGATGTTGGACGTCATTGTCTATAGTGTCGGAGTCACCTAGTGCAG | 4580 fluorescence intensity (a.u.) |
| GGGAACATTGTGTGCCAAAATTGACTCACGAATATACAAGCGGAGTCACCTAGTGCAG | 3340 fluorescence intensity (a.u.) |
| GATGGCTATCTGCCCGGGCAAAGTGTACCCTTTTACTGTTCGGAGTCACCTAGTGCAG | 30800 fluorescence intensity (a.u.) |
| CTGGAGCGGGCGGCCACGGTCACGCCACGTCAGCTTCCATCGGAGTCACCTAGTGCAG | 42100 fluorescence intensity (a.u.) |
| CGACGGCCACAACCGGTTGTGGCGGCGTCTGCGTTGGCAGCGGAGTCACCTAGTGCAG | 5430 fluorescence intensity (a.u.) |
| TCCCCTTCACCGCAACTTCGGCGAAGTCAAGAAGGAGTAGCGGAGTCACCTAGTGCAG | 43800 fluorescence intensity (a.u.) |
| TGAAAATCGCATACTAATTAGCTATTAGTCATGAGCTCTTCGGAGTCACCTAGTGCAG | 3590 fluorescence intensity (a.u.) |
| AGCTTCGGAGGCTGTACACGTAATGTGGTCGCTTGTTTGTCGGAGTCACCTAGTGCAG | 9220 fluorescence intensity (a.u.) |

| Sequence | binding signal |
| --- | --- |
| TGGTGGTGGAAATTTTGGAAATCGTGAGGGCTACACATACCGGAGTCACCTAGTGCAG | 3550 fluorescence intensity (a.u.) |
| TGCTGAGTGAGTGATGAGTGTGCGAATGTGTGATCGATCGCGGAGTCACCTAGTGCAG | 3860 fluorescence intensity (a.u.) |
| CCAGCAGCCCCTCTCTCATCCATGGTAGTGCTCTGTCATGCGGAGTCACCTAGTGCAG | 3400 fluorescence intensity (a.u.) |
| AATTGTTTACTGATCTTTGCGTTAATGATGATTGTGCCCTCGGAGTCACCTAGTGCAG | 3160 fluorescence intensity (a.u.) |
| GTCGCGCGCTTGGTGGCTTGCAAGAACCAGCTCCACCGCGCGGAGTCACCTAGTGCAG | 3300 fluorescence intensity (a.u.) |
| AGCTGTGTTGCTAATTGTGGCATTGTGATGTGATGATCCCCGGAGTCACCTAGTGCAG | 3160 fluorescence intensity (a.u.) |
| GACACATGAGGGCCCACATGTCATACATTGTGAATGACACCGGAGTCACCTAGTGCAG | 3900 fluorescence intensity (a.u.) |
| AAATAACAAAATTACAAGTTTAACATAAATATGTAATCACCGGAGTCACCTAGTGCAG | 21200 fluorescence intensity (a.u.) |
| TTTTCTATAAATTTAGTCAAATATAACAAAGTTTGATTAGCGGAGTCACCTAGTGCAG | 42600 fluorescence intensity (a.u.) |
| AATCCGCCGAGGGACTTATTGTGACCGGTTTTGATTAGTTCGGAGTCACCTAGTGCAG | 19600 fluorescence intensity (a.u.) |
| GTGGCGCGCGCGCGCACGCACGCTGGGCGACACGCCACGCCGGAGTCACCTAGTGCAG | 4530 fluorescence intensity (a.u.) |
| CTCCGATACGTATCCCGTACGTATCGCTATTTACTTCGATCGGAGTCACCTAGTGCAG | 4930 fluorescence intensity (a.u.) |
| AATATTCTCTGTCTCGGTGTGGTGTCTCTCCTCTGACGGCCGGAGTCACCTAGTGCAG | 4810 fluorescence intensity (a.u.) |
| TTAAGGACGATTTTGTAATTCAGCTGACAAGACGAGGGATCGGAGTCACCTAGTGCAG | 4300 fluorescence intensity (a.u.) |
| AAACCAAAACCAAACCGAAGCTTCCCCATCTCGCGTGAACCGGAGTCACCTAGTGCAG | 40800 fluorescence intensity (a.u.) |
| TGTCATAAATTGTACCGACATGATACACATGTCCGATACTCGGAGTCACCTAGTGCAG | 39400 fluorescence intensity (a.u.) |
| TATAATTGCTACGTAAGCGCCACGTCAATGCCATGTCAGACGGAGTCACCTAGTGCAG | 15700 fluorescence intensity (a.u.) |
| TATATAAGAGACCTCACCTCCAAGAATCTCCAGAGAGAGACGGAGTCACCTAGTGCAG | 22900 fluorescence intensity (a.u.) |
| CCTCTAGATCCTCTATGGTACTATATGTACAGTGCTGTTTCGGAGTCACCTAGTGCAG | 42900 fluorescence intensity (a.u.) |
| ACGGCTTCCTTACGTGGCACACGTAAGCCGTTGCTTGCTTCGGAGTCACCTAGTGCAG | 35100 fluorescence intensity (a.u.) |
| AATAAATAGGCCTGACGTGAGGCCCACTCGCCACGTCAGCCGGAGTCACCTAGTGCAG | 44900 fluorescence intensity (a.u.) |
